Experiments:
Type in all cases: functional
Plasmodium falciparum [1] = assay: GSK_TCMDC: Inhibition of Plasmodium falciparum 3D7 in whole red blood cells, using parasite LDH activity as an index of growth. Test compounds present at 2uM
Plasmodium falciparum [2] = assay: GSK_TCMDC: Inhibition of Plasmodium falciparum Dd2 in whole red blood cells, using parasite LDH activity as an index of growth. Test compounds present at 2uM
HepG2 = assay: GSK_TCMDC: Percent inhibition of human HepG2 cell line. Test compounds present at 10uM.

SMILES	Inhibition (Plasmodium falciparum [1]) [%]	Inhibition (Plasmodium falciparum [2]) [%]	Inhibition (HepG2) [%]
O=C(Nc1ccc(Cl)cc1)Nc1ccc(-c2ccc(-c3nc4ccccc4[nH]3)cc2)cc1	100	99	47
Cc1cc(N[C@@H](CC(C)C)C(=O)NCCOc2ccccc2)nc(NCCc2ccccc2)n1.O=C(O)C(F)(F)F	94	29	13
COc1ccc(CN2CCCC(N3CC4(OC3=O)c3ccccc3-c3ccccc34)C2)c(O)c1 (stereo not drawn)	92	34	14
CCCCCc1ccc(NC(=O)Nc2ccc(Cn3ncc(N4CCCNCC4)c(Cl)c3=O)cc2)cc1.O=C(O)C(F)(F)F	87	23	15
CCCCCOc1ccc(C(O)C(CCC(CN2CCCCCC2)C(O)c2ccc(OCCCCC)cc2)CN2CCCCCC2)cc1.Cl (stereo not drawn)	99	93	99
COc1ccc2nccc([C@@H](O)CN3CCC(NCc4ccc5cccc(O)c5n4)CC3)c2c1.O=C(O)C(=O)O	93	40	10
COc1ccc(C(=O)CCC(=O)N(Cc2ccc(-c3ccc(CNCCc4ccc(S(C)(=O)=O)cc4)cn3)cc2)C2CC3CCC2C3)cc1F.O=C(O)C(F)(F)F (stereo not drawn)	97	34	5
CN(C)CCCOc1cccc(CCNCc2cccc(Oc3ccc(Cl)cc3)c2)c1.O=C(O)C(F)(F)F	93	67	72
Cc1c(Cc2ccccc2Br)cnc2nc(N)nc(N)c12.Cl	88	97	67
COc1ccc(NC(=O)[C@H](CC(C)C)Nc2cc(C)nc(NCCc3ccccc3OC)n2)cc1.O=C(O)C(F)(F)F	99	68	9
CCN(CC)CCN(Cc1ccc(-c2ccc(C(F)(F)F)cc2)cc1)C(=O)Cn1c(CCc2c(F)cc(F)cc2F)nc(=O)c2ccccc21.O=C(O)C(O)C(O)C(=O)O	89	26	39
Cl.NOCCCOc1ccccc1	100	0	20
O=C(N[C@H]1CCN(Cc2ccc(OCCN3CCNCC3)c(Br)c2)C1)c1ccc(Cl)c(Cl)c1.O=C(O)C(F)(F)F	100	36	69
CCN(CC)CCN(CCCc1ccc(-c2ccc(C(F)(F)F)cc2)cc1)C(=O)Cn1c(CCc2cccc(F)c2F)nc(=O)c2c1CCC2.O=C(O)C(O)C(O)C(=O)O	92	27	38
O=C(Nc1ccc2c(ccn2C2CCCN(Cc3cc(F)cc(F)c3F)CC2)c1)c1ccco1 (stereo not drawn)	89	94	7
N#Cc1ccc(CN2CCCN(Cc3cccc(NC(=O)c4ccc(Cl)c(Cl)c4)c3)CC2)cc1.O=C(O)C(F)(F)F	95	10	19
Cc1ccccc1CNc1noc(-c2sccc2Br)n1	99	88	0
NC1=NC(c2ccccc2)(c2ccccc2)C(=O)N1CCCCc1ccccc1.O=CO	96	81	14
COc1ccc(CCCN2C(=O)C(c3ccccc3)(c3ccccc3)N=C2N)cc1.O=C(O)C(F)(F)F	94	76	21
CCCCC(CC)CN1C(=O)C(c2ccccc2)(c2ccccc2)N=C1N.O=CO (stereo not drawn)	94	98	32
COc1ccccc1NC(=O)c1cc(C(=O)c2cc(Cl)ccc2O)cn(-c2ccccc2OC)c1=O	92	31	9
O=C(CCCCCNC(=O)c1ccc(O)c(-c2ccc(Cl)c(Cl)c2)c1)NCCN1CCCC1	90	2	0
O=[N+]([O-])c1cccc(/C=N/Nc2ccnc3cc(F)ccc23)c1	100	100	4
CCNc1cc(C(=O)N[C@@H](Cc2ccccc2)[C@H](O)CNC2(CCC(C)C)CC2)cc(N2CCCCS2(=O)=O)c1.Cl	90	52	6
Cl.N#Cc1ccc2c(c1)CCN(CCC1CCC(NC(=O)Nc3ccncc3)CC1)C2 (stereo not drawn)	85	3	6
COc1ccc2c(c1)c(C1CCN(CCCCNC(=O)c3ccc(-c4ccc(C(F)(F)F)cc4)cc3)CC1)cn2C(C)C	99	21	26
